PubChem BioAssay (Tox21)
Where “and” joins values, the source holds several entries; their conditions need not be identical. Equal entries are not always repeated. Inconclusive results are not listed. A call without a number means that no potency is given here. The source holds several records for some structures; these can differ, active in one and inactive in another. Calls of active or inactive are those of the source. Unless noted, calls follow the shape of the dose curve; as a rule, active = well fitted curve in the direction sought with a large enough effect in the repeat runs; inconclusive = weak or mixed curves; inactive = no such curve, though single readings can be large; an effect the other way counts as inactive or inconclusive.

What was measured:
[1] = molecular target: Progesterone receptor (Homo sapiens) (UniProt P06401); assay: qHTS assay to identify small molecule agonists of the progesterone receptor (PR) signaling pathway (AID 1346784; calls by dose curve; also: nearly all actives have a fitted effect of over 30% in size)
Progesterone receptor (Homo sapiens), sequence (P06401 whole entry, looked up): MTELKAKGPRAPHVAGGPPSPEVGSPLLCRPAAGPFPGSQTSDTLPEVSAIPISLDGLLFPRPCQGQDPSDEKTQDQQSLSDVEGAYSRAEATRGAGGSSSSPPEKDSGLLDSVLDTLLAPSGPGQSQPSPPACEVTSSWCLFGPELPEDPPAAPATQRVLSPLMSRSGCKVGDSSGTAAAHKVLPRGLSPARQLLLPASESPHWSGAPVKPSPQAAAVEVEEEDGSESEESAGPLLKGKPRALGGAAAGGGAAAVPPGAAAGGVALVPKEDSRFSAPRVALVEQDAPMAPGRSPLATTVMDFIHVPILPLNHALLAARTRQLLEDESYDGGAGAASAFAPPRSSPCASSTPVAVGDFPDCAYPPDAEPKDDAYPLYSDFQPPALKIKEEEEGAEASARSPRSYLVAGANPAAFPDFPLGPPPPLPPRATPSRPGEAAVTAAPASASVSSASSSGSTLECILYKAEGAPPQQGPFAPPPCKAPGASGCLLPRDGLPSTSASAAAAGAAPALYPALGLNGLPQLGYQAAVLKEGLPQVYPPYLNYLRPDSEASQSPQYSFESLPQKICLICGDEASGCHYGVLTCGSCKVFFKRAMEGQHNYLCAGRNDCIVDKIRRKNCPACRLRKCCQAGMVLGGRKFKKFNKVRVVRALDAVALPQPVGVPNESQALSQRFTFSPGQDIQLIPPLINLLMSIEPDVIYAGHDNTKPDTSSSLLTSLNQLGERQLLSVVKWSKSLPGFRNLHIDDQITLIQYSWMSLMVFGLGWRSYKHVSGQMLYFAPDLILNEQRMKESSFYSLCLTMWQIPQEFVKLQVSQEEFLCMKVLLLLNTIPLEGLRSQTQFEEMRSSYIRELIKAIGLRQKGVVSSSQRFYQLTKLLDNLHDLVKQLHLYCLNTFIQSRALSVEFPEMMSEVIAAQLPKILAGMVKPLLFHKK
In short: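 The screen uses PR-UAS-bla HEK 293T cells in charcoal-stripped serum (2%). Compounds are applied for 16 hr at 37C after a 6 hr pre-incubation, and reporter activity is detected with a FRET beta-lactamase substrate after 2 hr at room temperature.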

[2] = qHTS assay to identify small molecule agonists of the progesterone receptor (PR) signaling pathway - cell viability counter screen (AID 1346799; calls by dose curve; also: nearly all actives have a fitted effect of over 45% in size; also: potency is read from the fitted curve at half-maximal effect)
In short: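 Viability was scored by ATP luminescence (CellTiter-Glo, 30 min, room temperature) in the same wells used for the reporter readout, after 16 hr compound exposure of PR-UAS-bla HEK293T cells.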

[3] = qHTS assay to identify small molecule antagonists of the TGF-beta/Smad signaling pathway - cell viability counter screen (AID 1346824); also: nearly all actives have a fitted effect of over 50% in size; also: potency is read from the fitted curve at half-maximal effect
In short: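 SBE-bla HEK 293T cells, incubated overnight, then compound plus 0.25 ng/mL TGF-beta1 (stock added) for 5 hr at 37 C. Viability was read in the same wells by CellTiter-Glo luminescence after 30 min at room temperature.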

[4] = qHTS assay to identify small molecule agonists of the TGF-beta/Smad signaling pathway - cell viability counter screen (AID 1346829); also: nearly all actives have a fitted effect of over 45% in size; also: potency is read from the fitted curve at half-maximal effect
In short: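 CellTiter-Glo luminescence readout; SBE-bla HEK 293T cells, overnight plating, compound 5 hr at 37 C/5% CO2, then bla substrate 2 hr RT, then CellTiter-Glo 30 min RT.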

[5] = Human pregnane X receptor (PXR) small molecule agonists, qHTS cell viability counter screen (AID 1346977); also: nearly all actives have a fitted effect of over 50% in size; also: potency is read from the fitted curve at half-maximal effect
In short: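 HepG2 cells stably carrying the PXR-Luc reporter are cultured with 5% charcoal-stripped FBS and treated with compounds for 24hr. CellTiter-Fluor is added at 23hr and fluorescence is read after 1hr.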

[6] = Caspase-3/7 induction in HepG2 cells by small molecules, qHTS assay (AID 1346978); also: nearly all actives have a fitted effect of over 15% in size; also: potency is read from the fitted curve at half-maximal effect
In short: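 Wild-type HepG2 cells, 2,000/well, settled 5 hr at 37 C and 5% CO2, then compound-treated for 17 hr; caspase-3/7 activity read by luminescent Caspase-Glo 3/7 after 30 min at room temperature.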

[7] = Caspase-3/7 induction in CHO-K1 cells by small molecules, qHTS assay (AID 1346980); also: nearly all actives have a fitted effect of over 15% in size; also: potency is read from the fitted curve at half-maximal effect
In short: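 Wild-type CHO-K1 cells exposed to compounds for 17hr at 37 C, 5% CO2. Caspase-3/7 activity then measured by Caspase-Glo 3/7 luminescence after 30min at room temperature.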

[8] = Caspase-3/7 induction in HepG2 cells by small molecules, qHTS cell viability counter screen (AID 1346981); also: nearly all actives have a fitted effect of over 30% in size; also: potency is read from the fitted curve at half-maximal effect
In short: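 Wild-type HepG2 cells, 2,000/well, settled 5 hr at 37 C, 5% CO2 before compound addition. Viability read by CellTiter-Fluor fluorescence, reagent added after 16 hr compound exposure, then 1 hr at 37C, in the same wells as the caspase read.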

[9] = molecular target: Nuclear receptor subfamily 1 group I member 2 (Rattus norvegicus) (UniProt Q9R1A7); assay: Rat pregnane X receptor (rPXR) activation by small molecules, qHTS assay (AID 1346983); conditions: rPXR luciferase reporter cells, One-Glo luminescence, 24 h; max activation: stronger effect = higher value; also: nearly all actives have a fitted effect of over 20% in size
Nuclear receptor subfamily 1 group I member 2 (Rattus norvegicus), sequence (Q9R1A7 whole entry, looked up): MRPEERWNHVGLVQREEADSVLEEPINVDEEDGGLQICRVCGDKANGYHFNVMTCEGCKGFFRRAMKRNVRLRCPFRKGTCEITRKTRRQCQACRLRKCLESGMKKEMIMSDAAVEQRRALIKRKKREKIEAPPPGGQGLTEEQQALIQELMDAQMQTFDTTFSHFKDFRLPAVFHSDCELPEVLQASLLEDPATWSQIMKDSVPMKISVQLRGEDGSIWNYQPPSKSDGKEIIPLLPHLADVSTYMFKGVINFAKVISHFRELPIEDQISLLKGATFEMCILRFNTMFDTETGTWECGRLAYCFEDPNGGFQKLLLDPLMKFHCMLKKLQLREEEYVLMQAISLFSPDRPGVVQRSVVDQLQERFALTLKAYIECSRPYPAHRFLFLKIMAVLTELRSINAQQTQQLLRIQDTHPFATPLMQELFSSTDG
In short: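 Cell-based rPXR activation assay: rPXR cells, 2,000 per well, rested 5hr at 37 C, then exposed to compounds in DMSO for 24 hr at 37 C. Luciferase activity read by One-Glo luminescence after 30 min at room temperature.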

[10] = molecular target: Nuclear receptor subfamily 1 group I member 2 (Homo sapiens) (UniProt O75469); assay: CYP3A4 induction through human pregnane X receptor (PXR) by small molecules, qHTS assay (AID 1346984); also: nearly all actives have a fitted effect of over 40% in size; also: potency is read from the fitted curve at half-maximal effect
Nuclear receptor subfamily 1 group I member 2 (Homo sapiens), sequence (O75469 whole entry, looked up): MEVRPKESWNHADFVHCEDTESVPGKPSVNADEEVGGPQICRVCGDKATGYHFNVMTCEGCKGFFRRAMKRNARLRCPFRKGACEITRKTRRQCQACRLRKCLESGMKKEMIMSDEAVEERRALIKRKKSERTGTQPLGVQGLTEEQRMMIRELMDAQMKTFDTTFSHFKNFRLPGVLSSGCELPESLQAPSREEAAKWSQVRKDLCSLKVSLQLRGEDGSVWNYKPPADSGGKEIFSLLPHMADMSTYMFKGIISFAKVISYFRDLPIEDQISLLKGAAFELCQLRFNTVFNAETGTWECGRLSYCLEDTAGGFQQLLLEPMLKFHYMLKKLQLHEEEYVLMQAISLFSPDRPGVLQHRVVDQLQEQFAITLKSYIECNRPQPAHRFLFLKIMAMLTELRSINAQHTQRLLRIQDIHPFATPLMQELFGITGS
In short: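 DPX-2 HepG2 cells carrying a PXR response element and CYP3A4-promoter luciferase construct, treated with compounds 24 hr at 37C. Then P450-Glo CYP3A4 Luciferin-IPA substrate (3uM final) for 3 hr at 37C, One-Glo added, luminescence read.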

[11] = molecular target: Nuclear receptor subfamily 1 group I member 2 (Homo sapiens) (UniProt O75469); assay: Human pregnane X receptor (PXR) activation by small molecules, qHTS assay (AID 1346985); also: nearly all actives have a fitted effect of over 40% in size
In short: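 DPX-2 cells (HepG2 co-transfected with a PXR response element and a CYP3A4-promoter luciferase construct) were seeded at 2,000 per well, rested 5 hr at 37C, then exposed to DMSO-dissolved compounds for 24 hr. Activation was read as luciferase luminescence.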

[12] = molecular target: Cytochrome P450 2C19 (Homo sapiens) (UniProt P33261); assay: Cytochrome P450 Family 2 Subfamily C Member 19 (CYP2C19) small molecule antagonists: luciferase reporter qHTS assay (AID 1671197); also: nearly all actives have a fitted effect of over 65% in size; also: potency is read from the fitted curve at half-maximal effect
Cytochrome P450 2C19 (Homo sapiens), sequence (P33261 whole entry, looked up): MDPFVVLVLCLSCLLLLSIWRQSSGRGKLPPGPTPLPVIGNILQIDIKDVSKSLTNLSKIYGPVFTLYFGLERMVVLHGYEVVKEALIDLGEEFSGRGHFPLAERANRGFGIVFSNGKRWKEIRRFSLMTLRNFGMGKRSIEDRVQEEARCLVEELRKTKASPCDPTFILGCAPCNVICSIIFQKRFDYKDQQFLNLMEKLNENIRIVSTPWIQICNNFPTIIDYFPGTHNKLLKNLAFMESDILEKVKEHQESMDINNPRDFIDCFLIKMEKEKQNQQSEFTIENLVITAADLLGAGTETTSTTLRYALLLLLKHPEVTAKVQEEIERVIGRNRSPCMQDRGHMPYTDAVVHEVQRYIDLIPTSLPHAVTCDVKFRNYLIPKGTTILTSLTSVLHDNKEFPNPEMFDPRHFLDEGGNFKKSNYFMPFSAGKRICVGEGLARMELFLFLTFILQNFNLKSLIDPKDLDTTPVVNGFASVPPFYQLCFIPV
In short: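 Enzyme-substrate mix with proluciferin substrate (P450-Glo CYP2C19 system) preincubated with compounds 10 min at room temperature; NADPH regeneration solution added, 37C for 1 h; detection reagent stops reaction, luminescence read after 20 min. Ketoconazole positive control.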

[13] = molecular target: Progesterone receptor (Homo sapiens) (UniProt P06401); assay: qHTS assay to identify small molecule antagonists of the progesterone receptor (PR) signaling pathway (AID 1346795; active = well fitted inhibition curve with a large enough effect in the signal ratio in the repeat runs, not every such curve was filed as active; the % refers to the signal ratio; also: potency is read from the fitted curve at half-maximal effect)
In short: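 After 6 hr plating at 37C in 2% stripped-serum medium, PR-UAS-bla HEK293T cells got compounds, then 1 nM R5020. Sixteen hours later, LiveBLAzer substrate was applied for 2 hr at room temperature and fluorescence was recorded.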

[14] = qHTS assay to identify small molecule antagonists of the progesterone receptor (PR) signaling pathway - cell viability counter screen (AID 1346798); also: nearly all actives have a fitted effect of over 50% in size; also: potency is read from the fitted curve at half-maximal effect
In short: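 Viability was determined by ATP-based luminescence (CellTiter-Glo) in PR-UAS-bla HEK293T cells cultured in 2% charcoal-stripped serum and incubated 16 hr with compounds under R5020 stimulation.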

[15] = qHTS assay to identify small molecule agonists of the TGF-beta/Smad signaling pathway (AID 1346859; active = well fitted activation curve with a large enough effect in the signal ratio in the repeat runs, not every such curve was filed as active; the % refers to the signal ratio; also: series mostly up to about 77 µM)
In short: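 Dual-wavelength fluorescence (460/530 nm emission) quantified beta-lactamase expression under the Smad binding element in HEK 293T cells following 5 hr compound treatment at 37 C.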

[16] = Caspase-3/7 induction in CHO-K1 cells by small molecules, qHTS cell viability counter screen (AID 1346979); also: nearly all actives have a fitted effect of over 35% in size; also: potency is read from the fitted curve at half-maximal effect
In short: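 Seeding: 1,500 CHO-K1 cells/well. Rest: 5hr, 37C. Treatment: compounds in DMSO, 16hr. Read: CellTiter-Fluor, 1hr, fluorescence.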

[17] = molecular target: Cytochrome P450 2D6 (Homo sapiens) (UniProt P10635); assay: Cytochrome P450 Family 2 Subfamily D Member 6 (CYP2D6) small molecule antagonists: luciferase reporter qHTS assay (AID 1671196); also: nearly all actives have a fitted effect of over 50% in size; also: potency is read from the fitted curve at half-maximal effect
Cytochrome P450 2D6 (Homo sapiens), sequence (P10635 whole entry, looked up): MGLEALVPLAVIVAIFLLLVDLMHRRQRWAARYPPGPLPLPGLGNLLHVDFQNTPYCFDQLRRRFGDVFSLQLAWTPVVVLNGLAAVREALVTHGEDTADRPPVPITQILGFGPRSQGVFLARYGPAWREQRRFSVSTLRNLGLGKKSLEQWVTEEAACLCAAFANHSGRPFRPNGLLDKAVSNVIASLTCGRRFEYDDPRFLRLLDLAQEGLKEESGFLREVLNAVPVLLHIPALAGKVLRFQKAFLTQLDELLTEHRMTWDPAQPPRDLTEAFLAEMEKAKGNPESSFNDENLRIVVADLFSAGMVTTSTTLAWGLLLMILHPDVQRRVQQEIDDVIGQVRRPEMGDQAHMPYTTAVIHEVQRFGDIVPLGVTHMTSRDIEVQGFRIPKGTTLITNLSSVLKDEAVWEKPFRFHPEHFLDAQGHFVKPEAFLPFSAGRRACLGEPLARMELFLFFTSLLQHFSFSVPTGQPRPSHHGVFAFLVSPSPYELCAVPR
In short: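 Cell-free P450-Glo system: CYP2D6 with proluciferin substrate was pre-incubated with compound for 10 min, then reacted with NADPH regeneration for 1 h at room temperature. Luciferin product was detected after 20 min, and data were reported as relative luminescence units.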

[18] = molecular target: Thyrotropin-releasing hormone receptor (Homo sapiens) (UniProt P34981); assay: qHTS assay to identify small molecule antagonists of the thyrotropin-releasing hormone receptor (TRHR) signaling pathway (AID 1346877; active = well fitted inhibition curve with a large enough effect in the repeat runs, not every such curve was filed as active; also: series mostly up to about 51 µM)
Thyrotropin-releasing hormone receptor (Homo sapiens), sequence (P34981 whole entry, looked up): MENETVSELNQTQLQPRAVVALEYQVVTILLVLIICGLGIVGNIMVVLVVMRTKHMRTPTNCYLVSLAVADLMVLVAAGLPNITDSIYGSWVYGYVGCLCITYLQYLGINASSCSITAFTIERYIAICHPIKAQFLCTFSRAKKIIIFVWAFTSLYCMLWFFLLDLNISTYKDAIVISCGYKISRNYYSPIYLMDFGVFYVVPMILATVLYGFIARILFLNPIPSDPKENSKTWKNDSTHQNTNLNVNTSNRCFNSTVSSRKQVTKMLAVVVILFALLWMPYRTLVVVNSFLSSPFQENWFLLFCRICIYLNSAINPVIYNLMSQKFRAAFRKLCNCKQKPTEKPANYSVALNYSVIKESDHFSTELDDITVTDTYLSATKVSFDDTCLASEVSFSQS
In short: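 TRHR-expressing HEK293 cells loaded with calcium dye for 2 h at 37 C; compounds pre-incubated 5 min at room temperature before TRH challenge at 1 nM final. Intracellular calcium fluorescence read kinetically for 3 min; 15 concentrations in triplicate.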

[19] = molecular target: Thyrotropin-releasing hormone receptor (Homo sapiens) (UniProt P34981); assay: qHTS assay to identify small molecule agonists of the thyrotropin-releasing hormone receptor (TRHR) signaling pathway (AID 1346891; calls by dose curve; also: series mostly up to about 58 µM)
In short: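 Kinetic fluorescence (3 min, 1 s intervals) reported intracellular calcium after compound transfer onto TRHR-Hek293 cells pre-loaded with dye for 2 h at 37 °C.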

[20] = molecular target: Nuclear receptor subfamily 1 group I member 2 (Homo sapiens) (UniProt O75469); assay: Human pregnane X receptor (PXR) small molecule agonists, qHTS assay (AID 1346982); also: nearly all actives have a fitted effect of over 35% in size; also: potency is read from the fitted curve at half-maximal effect
In short: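 PXR-Luc HepG2 reporter cells (CYP3A4-driven luciferase) in 5% charcoal-stripped FBS medium, plated 5 h before compound addition, then treated 24 h at 37C. Luciferase read by ONE-Glo luminescence after 30 min at room temperature.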

Row | SMILES | Potency [1] | Potency [2] | Potency [3] | Potency [4] | Potency [5] | Potency [6] | Potency [7] | Potency [8] | max activation [9] | Potency [10] | Potency [11] | Potency [12] | Potency [13] | Potency [14] | Potency [15] | Potency [16] | Potency [17] | Potency [18] | Potency [19] | Potency [20]
1 | CCOC(=O)/C=C(C)/C=C/C=C(C)/C=C/c1c(C)cc(OC)c(C)c1C | inactive | inactive | inactive | inactive | inactive | inactive | inactive | inactive | -4.32% (inactive) | inactive | inactive | 11 µM (active) | – | – | – | – | – | – | – | –
2 | C=CC(=O)OCC(CO)(COCC(COC(=O)C=C)(COC(=O)C=C)COC(=O)C=C)COC(=O)C=C | – | 15.2 µM (active) | – | 21.6 µM (active) | 3.03 µM (active) | 6.04 µM (active) | 480 nM (active) | 3.81 µM (active) | – | – | – | 7.87 µM (active) | 6.04 µM (active) | 15.2 µM (active) | inactive | 0.76 µM (active) | 15.7 µM (active) | – | – | –
3 | CCN(C(=O)N(CC)c1ccccc1)c1ccccc1 | – | inactive | inactive | inactive | – | inactive | inactive | inactive | – | – | – | 7.96 µM (active) | 30.6 µM (active) | inactive | inactive | – | inactive | inactive | inactive | 30.6 µM (active)
4 | N#CC1(c2ccc(F)cc2)CCC(=O)CC1 | inactive | inactive | – | inactive | inactive | inactive | inactive | inactive | – | – | – | – | – | – | inactive | inactive | inactive | inactive | inactive | inactive
5 | ON=C1CCCC1 | – | – | inactive | inactive | inactive | inactive | inactive | inactive | – | – | – | 32.8 µM (active) | inactive | inactive | inactive | inactive | – | inactive | inactive | inactive
6 | CSc1ccc2c(c1)C(N1CCN(C)CC1)Cc1ccccc1S2 (stereo unspecified) | – | 33.5 µM (active) | inactive | inactive | – | – | inactive | – | -6.14% (inactive) | 25.1 µM (active) | – | 34.7 µM (active) | 26.6 µM (active) | 26.6 µM (active) | inactive | 29.8 µM (active) | 1.74 µM (active) | inactive | inactive | –
7 | CCc1cc(SCc2sc(-c3ccc(C(F)(F)F)cc3)nc2CN2CCN(c3ccc(OC)cc3)CC2)ccc1OCC(=O)O | – | 6.11 µM (active) | inactive | – | 54.5 µM (active) | – | – | 24.3 µM (active) | – | – | – | – | 24.3 µM (active) | 4.86 µM (active) | – | 24.3 µM (active) | inactive | inactive | – | 48.6 µM (active)
8 | Cc1oc(-c2ccccc2)nc1CCC(=O)c1ccc(CC2SC(=O)NC2=O)cc1 (stereo unspecified) | inactive | – | inactive | inactive | – | inactive | inactive | – | – | – | – | 11 µM (active) | – | – | – | 21.1 µM (active) | inactive | inactive | inactive | –
9 | C=C(C)C(=O)OCC[N+](C)(C)C | inactive | inactive | inactive | inactive | inactive | inactive | inactive | inactive | – | – | – | inactive | – | – | inactive | 68.3 µM (active) | inactive | – | – | inactive
10 | CC(=O)N1CCN(c2ccc(OC[C@H]3CO[C@](Cn4ccnc4)(c4ccc(Cl)cc4Cl)O3)cc2)CC1 | – | 30.6 µM (active) | – | – | 27.3 µM (active) | 68.6 µM (active) | inactive | 61.1 µM (active) | -4.95% (inactive) | inactive | inactive | – | 13.7 µM (active) | 30.6 µM (active) | inactive | 27.3 µM (active) | – | – | – | inactive
11 | CS(=O)(=O)CCNCc1ccc(-c2ccc3ncnc(Nc4ccc(OCc5cccc(F)c5)c(Cl)c4)c3c2)o1 | – | 15 µM (active) | – | inactive | 26.6 µM (active) | 33.5 µM (active) | inactive | 29.8 µM (active) | – | – | – | 8.71 µM (active) | 7.5 µM (active) | 18.8 µM (active) | – | 23.7 µM (active) | – | inactive | – | –
12 | C[C@H](CCC(=O)O)[C@H]1CC[C@H]2[C@@H]3CC[C@@H]4C[C@H](O)CC[C@]4(C)[C@H]3CC[C@]12C | – | 30.5 µM (active) and 38.6 µM (active) | – | inactive | – | – | 48.4 µM (active) and 61.1 µM (active) | 60.9 µM (active) | – | – | – | – | 19.3 µM (active) and 48.6 µM (active) | 24.2 µM (active) and 61.1 µM (active) | – | 48.4 µM (active) | inactive and 35.6 µM (active) | – | – | 54.5 µM (active)
13 | O=c1c(-c2ccccc2)c1-c1ccccc1 | inactive | inactive | inactive | inactive | 26.6 µM (active) | – | – | – | -15.6% (inactive) | inactive | inactive | 7.76 µM (active) | – | – | inactive | 16.8 µM (active) | – | inactive | – | 11.9 µM (active)
14 | Cc1cc(CCN2CCN(c3nsc4ccccc34)CC2)cc2c1NC(=O)CC2(C)C | – | 27.3 µM (active) | 54.9 µM (active) | – | – | inactive | inactive | 61.1 µM (active) | – | – | – | 71 µM (active) | 19.3 µM (active) | 30.6 µM (active) | – | 24.3 µM (active) | 17.8 µM (active) | – | – | 19.3 µM (active)
15 | CC(C)(C)c1ccc(C(=O)CCCN2CCC(OC(c3ccccc3)c3ccccc3)CC2)cc1 | inactive | – | – | 23.9 µM (active) | – | 29.8 µM (active) | 21100 nM (active) | 29.8 µM (active) | -2.11% (inactive) | – | – | – | – | – | – | 18.8 µM (active) | – | – | – | –
